# PubChem BioAssay AID1835 (Johns Hopkins Ion Channel Center, 2009)
# The campaign covered roughly 2,400 compounds. About 750 (31%) were called active. The list shows a part of the results. Unmarked numbers belong to inactive results.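 The calls were made as follows: active = median signal gain over dofetilide-blocked control wells reaching their mean plus 3 SD, so readout 1 at least 0; inactive = the rest.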
# Target: Voltage-gated inwardly rectifying potassium channel KCNH2 (Homo sapiens) (UniProt Q12809)
# Test: hERG protection against dofetilide inhibition, confirmation, cell-based, thallium flux, duplicate retest, dofetilide IC70 (AID 1835)
# Conditions: hERG cell line, FluxOR thallium flux, dofetilide-blocked; at 10 µM; stronger effect = higher value
# Voltage-gated inwardly rectifying potassium channel KCNH2 (Homo sapiens), sequence (Q12809 whole entry, looked up): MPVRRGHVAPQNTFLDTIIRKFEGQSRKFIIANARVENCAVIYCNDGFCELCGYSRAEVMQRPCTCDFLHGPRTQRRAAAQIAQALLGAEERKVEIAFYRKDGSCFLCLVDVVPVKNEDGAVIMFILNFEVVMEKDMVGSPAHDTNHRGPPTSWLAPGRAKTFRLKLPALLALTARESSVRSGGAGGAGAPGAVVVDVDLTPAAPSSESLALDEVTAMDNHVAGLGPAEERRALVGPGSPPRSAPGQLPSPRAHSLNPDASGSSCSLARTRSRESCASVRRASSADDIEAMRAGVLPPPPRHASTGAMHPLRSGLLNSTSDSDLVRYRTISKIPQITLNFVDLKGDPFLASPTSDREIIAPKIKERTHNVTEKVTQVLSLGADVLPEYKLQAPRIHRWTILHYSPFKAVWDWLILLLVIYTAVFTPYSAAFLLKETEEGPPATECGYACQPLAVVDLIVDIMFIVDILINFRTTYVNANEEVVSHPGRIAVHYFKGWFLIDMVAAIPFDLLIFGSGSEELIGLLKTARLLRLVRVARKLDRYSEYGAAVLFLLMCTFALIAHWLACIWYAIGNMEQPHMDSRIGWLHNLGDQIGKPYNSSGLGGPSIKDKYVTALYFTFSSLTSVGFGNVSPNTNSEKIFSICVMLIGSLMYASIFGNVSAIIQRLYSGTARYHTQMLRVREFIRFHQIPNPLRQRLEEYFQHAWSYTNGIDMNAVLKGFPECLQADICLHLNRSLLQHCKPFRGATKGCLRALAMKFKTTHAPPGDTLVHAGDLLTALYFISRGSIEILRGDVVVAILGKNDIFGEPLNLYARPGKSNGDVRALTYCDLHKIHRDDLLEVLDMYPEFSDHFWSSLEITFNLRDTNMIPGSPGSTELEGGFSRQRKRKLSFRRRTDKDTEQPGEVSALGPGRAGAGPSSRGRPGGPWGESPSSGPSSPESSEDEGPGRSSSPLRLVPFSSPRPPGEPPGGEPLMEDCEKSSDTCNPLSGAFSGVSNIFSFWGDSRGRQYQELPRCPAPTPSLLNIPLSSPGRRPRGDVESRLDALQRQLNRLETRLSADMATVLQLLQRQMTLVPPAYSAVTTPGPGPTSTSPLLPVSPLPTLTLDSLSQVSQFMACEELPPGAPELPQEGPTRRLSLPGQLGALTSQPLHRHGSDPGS
row,Compound,"activity increase over dofetilide control, less the hit threshold"
1,CC(C)(C)c1ccc(C(=O)CC(=O)c2cc(Cl)ccc2O)cc1,17% (active)
2,CCOC(=O)C1=C(c2ccccc2)NC(=O)NC1c1ccc(OC)c(OC)c1 (centres undefined),-6%
3,COc1ccccc1/C=C1\SC(=S)N(NS(=O)(=O)c2ccc(C)cc2)C1=O,-20%
4,COc1ccc(/C=N/NC(=O)C(=O)N2CCCC2)cc1,-4%
5,CCOc1ccc(OCC(=O)OCC(=O)N2CCN(C(=O)c3ccco3)CC2)cc1,-2%
6,O=C(NC(=S)NCc1ccccc1)c1cccs1,23% (active)
7,Cc1ccc(C(C)NC(=O)c2ccc3c(c2)OCO3)cc1C (centres undefined),0%
8,O=C(Nc1nc2c(Br)cc(Br)cc2c(=O)s1)C1CCC1,1% (active)
9,Cc1nn(CCC(=O)NNC(=S)Nc2ccc(F)cc2)c(C)c1[N+](=O)[O-],-24%
10,O=c1ccn(Cc2ccc(F)cc2)c2ccnc(C(F)(F)F)c12,-15%
11,O=C(CSc1cn(CC(=O)N2CCCC2)c2ccccc12)NCC1CCCO1 (centres undefined),-28%
12,CCCCNC(=S)NNC(=O)c1ccc2c(c1)OCO2,-13%
13,CN(CCc1ccccn1)C(=O)CCC1CCCN(C(=O)c2ccsc2)C1 (centres undefined),-5%
14,COc1ccc(NC(=O)C(=O)NNC(=O)C(C)Oc2ccc(Cl)cc2Cl)cc1 (centres undefined),59% (active)
15,C/C(Cl)=C\Cn1c(O)c(N=NC(N)=S)c2cc(Br)ccc21,49% (active)
16,O=C(O)CN1C(=O)c2ccc(Oc3ccc4c(c3)C(=O)N(CC(=O)O)C4=O)cc2C1=O,-10%
17,C=CCN(CC=C)C(=S)NC(=O)c1ccc(OC)cc1,23% (active)

row,Compound,"activity increase over dofetilide control, less the hit threshold"
1,COC(=O)c1sc(NC(=S)NC(=O)c2ccccc2C)nc1C,26% (active)
2,COc1ccc(-c2nn(-c3ccccc3)cc2C(=O)Nc2cccc(C(=O)O)c2)cc1[N+](=O)[O-],-27%
3,COc1ccccc1NC(=O)C1CCCN1C(=O)Nc1ccc(F)cc1 (centres undefined),-14%
4,Cc1cc(C)nc(SCc2nnc(SCC(=O)Nc3nc(-c4ccccc4)cs3)n2-c2ccccc2)n1,-19%
5,O=C(N/N=C/c1cc(Cl)ccc1O)c1ccccc1Br,-3%
6,COc1ccc(C(=O)NNC(=O)C(=O)Nc2ccc(C)cc2)cc1,30% (active)
7,Cc1ccc(C(=O)NC2CCC(C)CC2)o1 (centres undefined),-23%
8,CCOC(=O)c1c(-c2ccc(C)o2)csc1NC(=S)NC(=O)N(C)C,21% (active)
9,CCc1ccc2[nH]c(=O)c(-c3ccccc3)c(O)c2c1,-20%
10,COc1ccc(/C=C2\SC(c3ccc(C)cc3)=NC2=O)cc1OC,112% (active)
11,CN(C)/C(=N\S(=O)(=O)c1ccccc1)c1ccc(F)cc1,-9%
12,CCCn1c(O)c(N=NC(=O)c2ccco2)c2ccccc21,17% (active)
13,Fc1ccc2nc(Nc3nc4c(F)cc(F)cc4s3)sc2c1,4% (active)
14,COc1ccc(C(=O)c2oc3ccccc3c2N)cc1,-12%
15,CCOc1ccc(-n2c(C)c(C(C)=O)c3cc(O)ccc32)cc1,-14%
16,Cc1ccc(Nc2cc(C)nn2-c2nc(C)cc(=O)[nH]2)cc1,40% (active)
17,CCc1nnc(NC(=O)COc2ccc([N+](=O)[O-])cc2)s1,-11%
